Measurements as given in PubChem BioAssay (NCI).
This is part of a sample that, as a whole, favours compounds with a hit. Of some 83,000 tested, about 20% had one in any assay.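 How to read the values: 0–100, growth inhibition (40 = 60% inhibited); 0, no net growth; -100 to 0, cell death (-40 = 40% of starting cells died; -100 = all dead).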 Unmarked numbers belong to inactive results. Calls of active or inactive are those of the source. How the source made its calls: active means growth percent below 10; inactive means the rest.

Assays:
Assay in all cases: NCI-60 one-dose screen, 48 h (100 = growth as untreated, 0 = no growth, -100 = all killed)
SK-MEL-2 melanoma = details: 10 µM unless noted
SN12C renal = details: 10 µM unless noted
UO-31 renal = details: 10 µM unless noted
TK-10 renal = details: 10 µM unless noted
ACHN renal = details: 10 µM unless noted
CAKI-1 renal = details: 10 µM unless noted
A498 renal = details: 10 µM unless noted
CCRF-CEM leukemia = details: 10 µM
MOLT-4 leukemia = details: 10 µM unless noted
EKVX NSCLC = details: 10 µM

SMILES	growth (SK-MEL-2 melanoma)	growth (SN12C renal)	growth (UO-31 renal)	growth (TK-10 renal)	growth (ACHN renal)	growth (CAKI-1 renal)	growth (A498 renal)	growth (CCRF-CEM leukemia)	growth (MOLT-4 leukemia)	growth (EKVX NSCLC)
CCOC1=C(Cl)C(=O)C(OCC)=C(Cl)C1=O	100%	98.8%	83.8%	104%	106%	109%	128%	9.18% (active)	88.1%	–
Cc1ccc(S(=O)(=O)N/N=C2\CC3CCC2C3)cc1 (stereo not given)	108%	99.9%	93.9%	122%	94.7%	101%	97.7%	100%	109%	–
COC(=O)/C=C1/CCCCC1(C)C(=O)OC (stereo not given)	108%	101%	95.3%	104%	112%	107%	107%	–	–	–
CCOC(=O)C1=C(c2ccccc2)NC(=O)NC1CN1C(=O)c2ccccc2C1=O (stereo not given)	101%	–	102%	111%	111%	105%	118%	54.4%	2.02% (active)	130%
CN1NC(c2ccccc2)NN(C)C1=O	110%	98.4%	67.8%	114%	95.1%	85.4%	119%	–	–	–
CC(=O)CCS(=O)c1ccccc1 (stereo not given)	97.1%	–	85.8%	89%	112%	–	–	101%	98.3%	106%
O=C(NC1CCN(Cc2ccccc2)CC1)c1cc(-c2cccnc2)nc2ccc(Cl)cc12	100%	63.1%	69.2%	81.6%	81.2%	82.6%	67.2%	64%	58.9%	–
CCCCCN1CCN(C(CC(=O)c2ccccc2)C(=O)c2ccccc2)CC1 (stereo not given)	104%	–	95%	99.9%	106%	81.6%	–	-14.7% (active)	27.9%	110%
O=C(Cc1ccccc1[N+](=O)[O-])c1ccc2c(c1)OCO2	99.4%	96%	80.1%	91.6%	103%	97.8%	77.9%	76.3%	86.6%	–
CCCCCc1ccnc(CC(=O)c2ccc(OC)cc2)c1	98.2%	–	79.6%	82%	93.2%	104%	–	87.8%	98.7%	92.5%
CCCCCC(=C/c1ccccc1)/C=N/N=C(N)N	-55.7% (active)	–	-53.2% (active)	72.9%	1.62% (active)	–	–	15.7%	8.92% (active)	46.1%
COC(=O)c1c[n+]([O-])ccc1OC	117%	98.2%	85.2%	102%	108%	97.2%	111%	–	–	–
Clc1ccc(N/N=C/c2ccccn2)nc1	37.4%	–	-12% (active)	26.7%	5.14% (active)	8.53% (active)	–	11.6%	–	5.55% (active)
COC(=O)[C@H](Cc1cn(C)cn1)NC(=O)[C@@H](NC(=O)Nc1cc(C(F)(F)F)cc(C(F)(F)F)c1)C(C)(C)C	-88.7% [100 µM] (active)	-91.8% [100 µM] (active)	61.1% [100 µM]	-82% [100 µM] (active)	0.692% [100 µM] (active)	55% [100 µM]	-77% [100 µM] (active)	–	–	–
CC(=O)Nc1ccc(C(=O)/C=C/c2ccc(N(C)C)cc2)cc1	95.7%	98.2%	74.5%	95.4%	103%	97%	104%	101%	99.2%	–
O=C(O)CS(=O)c1ccc(Cl)cc1 (stereo not given)	114%	104%	102%	96.1%	95.2%	115%	91.9%	98.5%	90.5%	–
[N-]=[N+]=Nc1ncc(-c2ccc(C(F)(F)F)cc2)c(NC2CCCCCC2)n1	5.91% [100 µM] (active)	42.5% [100 µM]	22.1% [100 µM]	45.3% [100 µM]	26.8% [100 µM]	-14.6% [100 µM] (active)	32.9% [100 µM]	–	16.9% [100 µM]	–
CCC(C)CC(N)O (stereo not given)	128%	109%	101%	99%	106%	110%	109%	115%	106%	–
CCOC(=O)c1csc(-c2ccc(COC(=O)c3ccccc3)o2)n1	107%	96.1%	83.5%	107%	95%	81.2%	112%	–	4.16% (active)	–

SMILES	growth (SK-MEL-2 melanoma)	growth (SN12C renal)	growth (UO-31 renal)	growth (TK-10 renal)	growth (ACHN renal)	growth (CAKI-1 renal)	growth (A498 renal)	growth (CCRF-CEM leukemia)	growth (MOLT-4 leukemia)	growth (EKVX NSCLC)
CCCCCCC(=O)C(C)C	115%	104%	92.3%	101%	103%	91%	115%	–	96.6%	–
O=C(NCCNCCO)c1cc([N+](=O)[O-])cc([N+](=O)[O-])c1O	117%	96.1%	95.9%	101%	107%	100%	106%	94.3%	102%	–
CCC(C)[C@H](NC(=O)Nc1cc(C(F)(F)F)cc(C(F)(F)F)c1)C(=O)N[C@@H](Cc1cn(C)cn1)C(=O)OC (stereo not given in full)	-92.4% [100 µM] (active)	-82% [100 µM] (active)	-95.3% [100 µM] (active)	-98.7% [100 µM] (active)	-98.4% [100 µM] (active)	-99.6% [100 µM] (active)	-94.4% [100 µM] (active)	–	-54.9% [100 µM] (active)	–
CCOc1ccc(N(C)c2ccc(/C=C/C3=[N+](C)c4ccccc4C3(C)C)cc2)cc1	-45.9% (active)	2.99% (active)	3.71% (active)	-16.1% (active)	-95.9% (active)	-2.85% (active)	42.6%	–	-25.4% (active)	–
CCOc1ccc(/C=N/NC(=O)c2cccc3ccccc23)cc1OCC	106%	96.1%	81.6%	111%	102%	99.3%	78.1%	–	88.3%	–
O=C(CCl)NC1c2ccccc2Oc2ccccc21	63%	81.1%	92.1%	84.4%	72.4%	64.6%	97.3%	–	62.6%	–
COc1ccc(/C=C/C(=O)/C=C/c2cc3ccccc3[nH]c2=O)cc1	95.9%	66.5%	94.4%	118%	84.1%	98.2%	100%	8.49% (active)	19.4%	–
COc1cc(-c2cc3cnccc3c3nc(N)c4ccncc4c23)cc(OC)c1OC	70.1%	40.7%	11.9%	22.6%	34.5%	43.6%	-16.8% (active)	36.5%	32.9%	–
CCCC(=O)NNc1[nH]c(-c2cc(OC)c(OC)c(OC)c2)cc1C(=O)OCC	103%	108%	88.7%	74.1%	81%	73.1%	120%	9.44% (active)	1.13% (active)	–
CCN(CC)CCCC(C)Nc1c(C)cnc2cc(Cl)c(C)cc12 (stereo not given)	117%	94.5%	66.8%	90.5%	94%	80.6%	83.2%	62.2%	62.7%	–
CC1(C)NC(=S)NC1=O	129%	105%	90.6%	112%	109%	97.8%	88.3%	88.2%	90.8%	–
O=C(CCC(=O)N(CCO)CCO)N(CCO)CCO	102%	106%	86%	99.5%	107%	93.3%	120%	–	90.8%	–
C=CCC(CCC(CC=C)C(=O)OCC)C(=O)OCC (stereo not given)	106%	100%	88.5%	91.6%	108%	103%	120%	–	104%	–
CC(O)CN(CCO)CCN(CCO)CC(C)O (stereo not given)	114%	104%	99.6%	103%	102%	95.1%	112%	–	100%	–
CSCc1ncc(-c2ccc(C(F)(F)F)cc2)c(NC2CCCCCC2)n1	57.5% [25 µM]	83.2% [25 µM]	51.9% [25 µM]	97% [25 µM]	77.9% [25 µM]	25.1% [25 µM]	60.8% [25 µM]	–	23% [25 µM]	–
CC(O)c1cc[cH-]c1.[Fe+2].c1cc[cH-]c1 (stereo not given)	109%	98.9%	86.5%	96%	89.8%	88%	103%	–	89.3%	–
O=CN/N=C/c1ccc(Cl)c([N+](=O)[O-])c1	41.1%	21.2%	80.1%	8.5% (active)	44.2%	41.1%	56%	15.3%	20.6%	–
CC(C)OC(=O)Nn1cnc2ccccc21	106%	113%	93.1%	87.6%	114%	92.2%	119%	81%	75.2%	–
CCCCCCCCC(=O)Nc1ccc(O)cc1	93%	94.3%	61.9%	87.1%	79.2%	93.9%	102%	–	57.9%	–

SMILES	growth (SK-MEL-2 melanoma)	growth (SN12C renal)	growth (UO-31 renal)	growth (TK-10 renal)	growth (ACHN renal)	growth (CAKI-1 renal)	growth (A498 renal)	growth (CCRF-CEM leukemia)	growth (MOLT-4 leukemia)	growth (EKVX NSCLC)
O=C1CCNC1	109%	103%	92.1%	100%	101%	113%	94.9%	–	98.8%	–
CCCCCCCCCCCCOC(=O)/C=C\C(=O)NC(N)=O	50.7%	84.3%	93%	86.9%	88.4%	90.3%	101%	–	45.1%	–
CN(C)CCOC(=O)C(C)(C)C	103%	102%	89.9%	102%	98.1%	105%	103%	–	95.9%	–
BrCCCOc1ccc(Oc2ccc(OCCCBr)cc2)cc1	97.4%	95.3%	105%	108%	120%	112%	99.4%	–	96.4%	–
COc1ccc(Nc2c3ccccc3nc3ccccc23)cc1	54.5%	30.1%	7.72% (active)	51.8%	-11% (active)	10.2%	42.1%	–	-9.93% (active)	–
COc1cc2c(c3c1c(=O)c1cccc(F)c1n3C)C=CC(C)(C)O2	113%	64.3%	-26.5% (active)	95.2%	47.9%	-64% (active)	90%	–	85.2%	–
C/C=C(/C)C(=O)OC1C=C(CO)C(=O)C(OC(=O)/C(C)=C\C)C1C(C)C (stereo not given)	-48.9% (active)	-56.9% (active)	-100% (active)	-88.8% (active)	-100% (active)	-98.7% (active)	-77.6% (active)	-3.36% (active)	-16.8% (active)	–
O=C(/C=C/c1ccc(Cl)cc1)c1ccc(Cl)cc1	97.2%	102%	76.2%	78%	109%	75.7%	82.8%	66.9%	81%	–
CCCCCCCCCCC(C[N+](C)(C)C/C=C/c1ccccc1)C(O)c1ccccc1 (stereo not given)	-52.7% (active)	15.8%	74.1%	-2.74% (active)	72.2%	87.5%	59%	–	-24.4% (active)	–
FC(F)(F)c1cccc(-c2[nH]ncc2-c2nnnn2-c2ccccc2)c1	78.3%	65.5%	72.4%	65.5%	68.6%	69.4%	43.4%	53.5%	27.1%	–
O=C(NCCO)C(F)(F)F	105%	102%	94.2%	102%	101%	95.9%	107%	–	99.3%	–
CCCCCCCCCCCCCCCCCC(=O)Nc1ccc(O)cc1	83.1%	75.7%	52.5%	85.3%	104%	95.1%	109%	–	26.7%	–
CN(CCC#N)c1ccc(/C=C(\C#N)c2cccc(C(F)(F)F)c2)cc1	51%	72.1%	53.4%	69.3%	76.1%	49.8%	74.1%	–	53.8%	–
CCCCCCCCCCCC(=O)OC(C)C(=O)Nc1ccccc1 (stereo not given)	97.6%	93%	78.2%	94.9%	87.6%	91.2%	103%	–	96.1%	–
CCCCCCCCC/C(=N\NC(=O)c1ccncc1)c1ccc(O)c(O)c1O	38.5%	25.7%	20.8%	43.1%	15.8%	14.3%	45%	9.71% (active)	15.5%	–
Brc1c(-c2ccncc2)nc2n1CCS2	92.7%	91.7%	94.5%	97.5%	87.7%	90.2%	77.6%	-8.76% (active)	87.3%	–
CC[N+](C)(C)N	108%	104%	89.8%	100%	110%	95.4%	121%	–	104%	–
CCc1c(C)c2ccc(OCC(=O)N=Nc3c(O)[nH]c4ccccc34)c(C)c2oc1=O	32.9%	-43% (active)	64.8%	61.3%	82.2%	–	56.9%	10.3%	8.66% (active)	–
COC(=O)c1cc(Nc2ccc(O)c3c2C(=O)c2c([N+](=O)[O-])ccc(O)c2C3=O)cc(C(=O)OC)c1	10.6%	70.5%	67.1%	60.4%	90.5%	–	93.8%	23%	25.5%	–
